Experimental findings from PubChem BioAssay (NCATS) are described below.

The structures appear in SMILES notation. Several values for one entry are separate records, joined by “and”; a condition that tells them apart may be missing. Equal entries are not always repeated. Results filed as inconclusive are left out. Values without a mark were called inactive. Calls come from the whole dose curve; as a rule, active = well fitted inhibition curve with a large enough effect; inconclusive = small, poorly fitted or top-dose-only effect; inactive = flat fitted curve, though single readings scatter.
% is set by controls: 0 for no effect and ±100 for the full control effect.

This assay has as its system KB-3-1. Put plainly: Cytotoxic Profiling of Annotated Libraries Using Quantitative High-Throughput Screening (AID 1296008). Note: nearly all actives have a fitted effect of over 60% in size. To be noted: Five cell lines viability, CellTiter-Glo ATP luminescence, 48-72 h; max response: hits give low values. Put shortly: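 Compounds were pin-transferred onto cells and incubated 48 or 72 hr at 37 degree Celsius, 95% humidity. CellTiter-Glo was added, plates sat 10 min at room temperature, then ATP-coupled luminescence was imaged as the viability read-out.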
(In general: ATP-based viability assays read luminescence as a measure of living cells.)
Regarding `C[C@@H]([C@H](O)c1ccccc1)N(C)C`, the max response was 3.96%.
For the compound `CC1(C)S[C@@H]2[C@H](N)C(=O)N2[C@H]1C(=O)O`, the max response is -11.7%.
For `C[C@]12C[C@H]3S[C@H]3C[C@@H]1CC[C@@H]1[C@@H]2CC[C@]2(C)[C@@H](O)CC[C@@H]12`, the max response was 5.47%.
Regarding `CCCC(C)C1(CC)C(=O)NC(=O)NC1=O` (stereo not given), the max response is -12.9%.
The value for `c1ccc2sc(SNC3CCCCC3)nc2c1` was -2.06%.
Take `CC(C)[C@@]1(NC(=O)[C@@H]2C[C@@H]3c4cccc5[nH]cc(c45)C[C@H]3N(C)C2)O[C@@]2(O)[C@@H]3CCCN3C(=O)[C@H](Cc3ccccc3)N2C1=O`: the max response was 25.3% and -16.4%.
Turning to `OC[C@@H](O)[C@H]1O[C@@H]2O[C@@H](C(Cl)(Cl)Cl)O[C@@H]2[C@H]1O`, the max response was 1.39%.
On to `O=C(O)C(Cl)(Cl)Cl`, for which the max response is -15.3%.
Turning to `C[N+]1([O-])[C@@H]2CC(OC(=O)[C@H](CO)c3ccccc3)C[C@H]1[C@@H]1O[C@@H]12` (stereo not given in full), the max response was -17% and 5.47%.
As to `CC(C)CCON=O`, the max response is 10.4%.
As for `CCCCNCC(O)c1ccc(O)cc1` (stereo not given), the max response was 13.7%.
The value for `[S]=[Sb](=[S])[S][Sb](=[S])=[S]` was 2.26%; that for `C=CCC1(C(C)CCC)C(=O)N=C(S)NC1=O` (stereo not given) was -6.22%.
For the compound `CN1[C@@H]2CC[C@H]1CC(OC1c3ccccc3CCc3ccccc31)C2` (stereo not given in full), the max response was 1.95%.
For the compound `CC[C@H]1[C@@H]2C[C@H]3[C@@H]4N(C)c5ccccc5[C@]45C[C@@H](C2[C@H]5O)N3[C@@H]1O` (stereo not given in full), the max response is -5.46%.
